According to PubChem BioAssay AID1619 (SRMLSC, 2009):
About 830 (0.38%) of roughly 220,000 compounds were called active.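 How the source made its calls: active means compound inhibiting the enzyme by more than half at any dose during confirmatory dose-response retesting; inconclusive means strong single-dose inhibitors picked by rank but not retested; inactive means the rest.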 Not all results are given here. Results with a measured potency or affinity are listed apart.

target: Leucine aminopeptidase (Plasmodium falciparum (isolate 3D7)) (UniProt Q8IL11); test: P. falciparum M17LAP inhibitors, primary screen, biochemical, fluorogenic H-Leu-NHMec substrate, 1536-well (AID 1619); conditions: recombinant M17LAP, H-Leu-NHMec fluorogenic kinetic assay; at 30 µM; hits give high values;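 further: plate controls were full reaction with DMSO carrier for no effect and no enzyme background for full effect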
Sequence (Q8IL11 whole entry, looked up): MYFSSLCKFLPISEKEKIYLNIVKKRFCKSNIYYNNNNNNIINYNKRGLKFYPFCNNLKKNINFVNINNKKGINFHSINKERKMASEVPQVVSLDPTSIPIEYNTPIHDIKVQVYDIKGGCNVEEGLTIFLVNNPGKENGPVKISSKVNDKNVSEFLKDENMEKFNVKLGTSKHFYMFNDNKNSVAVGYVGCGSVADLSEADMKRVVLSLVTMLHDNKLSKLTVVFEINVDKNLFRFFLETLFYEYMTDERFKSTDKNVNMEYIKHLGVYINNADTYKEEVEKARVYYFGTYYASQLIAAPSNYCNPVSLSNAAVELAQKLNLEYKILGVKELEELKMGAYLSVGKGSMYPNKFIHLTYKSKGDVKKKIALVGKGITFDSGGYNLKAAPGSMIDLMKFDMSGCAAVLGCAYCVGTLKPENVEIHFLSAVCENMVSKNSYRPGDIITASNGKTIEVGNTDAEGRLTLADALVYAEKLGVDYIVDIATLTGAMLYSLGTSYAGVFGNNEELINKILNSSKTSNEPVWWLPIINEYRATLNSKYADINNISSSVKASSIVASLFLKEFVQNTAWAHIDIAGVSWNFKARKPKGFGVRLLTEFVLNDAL

inhibition, inactive:
CCOc1ccc(NC(=O)CSc2nc3c([nH]c4ccccc43)c(=O)n2C)cc1 1.51%, CC(C)(C)c1cn(-c2ccccc2)c(=S)[nH]1 1.06%, O=c1c(Cc2ccc(F)cc2)c(O)ccn1Cc1ccc(F)cc1 -0.83%, CS(=O)(=O)N1CCC(C(=O)O)CC1 -6.86%, CCOC(=O)c1c(NC(=O)CC2SC(N)=NC2=O)sc2c1CCC(C)C2 (stereo not given) 3.54%, COC(=O)C(NC(=O)C(C)Oc1ccccc1)C(C)C (stereo not given) 1.41%, COc1ccc(C2=NN(c3nc(C(=O)O)cs3)C(O)(C(F)(F)F)C2)c(OC)c1 (stereo not given) 26.5%, CN(C)S(=O)(=O)c1ccc(Cl)c(NC(=O)COC(=O)c2cc(-c3ccccc3)nc3ccccc23)c1 15.3%, C[C@H](NC(=O)OCc1ccccc1)C(=O)NNC(=O)[C@H](Cc1ccccc1)NC(=O)OC(C)(C)C 12.1%, COc1cc(C2/C(=C(\O)c3cc(C)ccc3C)C(=O)C(=O)N2CCN(C)C)ccc1O (stereo not given) -5.88%, Cc1ccc2nc(-c3ccc(NC(=O)CN4CCN(C(=O)c5ccco5)CC4)cc3)sc2c1 4.66%, O=C(CN1C(=O)c2ccccc2C1=O)NCC1CCCO1 (stereo not given) 10.2%, O=C(CN1CCN(Cc2ccccc2)CC1)NCC1COc2ccccc2O1 (stereo not given) 17%, CC1CCCCC1NC(=O)COC(=O)c1ccc(N(C)C)cc1 (stereo not given) -9.99%, CCOC(=O)C1C(=O)NC(N2CCN(CC)CC2)=NC1c1ccccc1 (stereo not given) 2.42%, COc1ccc(Cc2c(O)nc(SC)n(C(C)=O)c2=O)cc1 -1.99%, COc1ccc(-n2c(SCC(=O)N3CCOCC3)nc(O)c(Cc3ccccc3)c2=O)cc1 20.3%, COc1ccccc1NC(=O)CSc1nc(O)c(Cc2ccccc2)c(=O)[nH]1 35.1%, COc1ccc(-c2noc(CSc3nc(N)c(-c4ccccc4)c(=O)[nH]3)n2)cc1OC -5.97%, O=C(CSc1nc(O)c(Cc2ccccc2)c(=O)[nH]1)Nc1ccccc1 51.3%, Nc1nc(SCC(=O)Nc2ccccc2)[nH]c(=O)c1-c1ccccc1 8.35%, Nc1nc(SCC(=O)Nc2ccc(Cl)cc2)[nH]c(=O)c1-c1ccccc1 13.7%, COc1ccc(-c2noc(CSc3nc(N)c(-c4ccccc4)c(=O)[nH]3)n2)cc1 10.2%, CCOCCCNC(=O)CCNC(=O)c1cc(OC)c(OC)c(OC)c1 3.56%, CCN(CC)S(=O)(=O)c1ccc(C(=O)NCCN2C(=O)S/C(=C\c3cccnc3)C2=O)cc1 -4.15%, [N-]=C=C1C(=S)NC(=O)[C@H]([n+]2ccccc2)[C@H]1c1ccc(Cl)cc1 6.14%, COc1cc(NC(=O)c2ccccc2Cl)c(OC)cc1NC(=O)CN1CCCCC1 13.6%, CC(=O)Nc1ccc(C(=O)CSc2nnnn2C2CCCC2)cc1 11.4%, O=C(Cc1ccccc1)NCC(=O)OC(c1ccccc1)c1ccccc1 0.75%, OC(C#CCN1CCCC1)c1ccccc1 (stereo not given) 9.35%, O=S(=O)(c1ccccc1)n1ccc2cccnc21 7.22%, Cc1ccc(S(=O)(=O)CCC(=O)NCc2ccccc2Cl)cc1 22.9%, Cc1ccc(C)c2nc3sc(C(=O)N4CCCc5ccccc54)c(N)c3cc12 8.65%, O=C1C2C(c3ccccc3)C=CC(c3ccccc3)C2C(=O)N1C1CCCCC1 (stereo not given) 4.34%, COCCn1c(SCC(=O)Nc2cccc(OC)c2)nc2c(oc3ccccc32)c1=O -1.96%, COc1cccc(NC(=O)CSc2ncnc3c2oc2ccccc23)c1 2.46%, CCOC(=O)c1cccnc1SCC(=O)Nc1ccc(C)cc1 3.41%, CCN(C(=O)CSc1ncccc1C(=O)Oc1cccc([N+](=O)[O-])c1)c1cccc(C)c1 -2.44%, CCC(Sc1ncccc1C(=O)Oc1cccc([N+](=O)[O-])c1)C(=O)Nc1ccccc1OC (stereo not given) 46.5%, CSc1cccc(NC(=O)CSc2ncccc2C(=O)Oc2cccc([N+](=O)[O-])c2)c1 53%, O=C(N1CCCCC1)N1CCCN(C(=O)N2CCCCC2)CC1 7.89%, O=C(COc1ccc2ccccc2c1)Nc1ccc(S(=O)(=O)N2CCCCCC2)cc1 -9.55%, Cc1ccc(C(=O)Nc2nccs2)cc1 2.76%, Cc1ccc(C(=O)Nc2nnc(C)s2)cc1 11.4%, CC(=O)Cc1nsc(NC(=O)c2ccccc2)n1 9.29%, O=C(Nc1nc(=O)c2ccccc2s1)c1ccccc1 6.62%, CC(C)CCC1(CCNC(=O)c2cccs2)CCOC(C)(C)C1 (stereo not given) 0.32%, Cc1ccc(S(=O)(=O)n2nc(-c3ccco3)nc2N)cc1 -3.51%, O=C(NCCSCc1ccccc1)c1cc(S(=O)(=O)N2CCOCC2)ccc1F 6.12%, CC(C(O)C12CC3CC(CC(C3)C1)C2)N1CCCCC1 (stereo not given) 9.11%, Cc1nn(-c2ccccc2)c(C)c1/C=C/C(=O)OC(C)C(=O)Nc1ncc(Cl)cc1Cl (stereo not given) -12.7%, Cc1cc(=O)n(CNC(=O)c2ccccc2)c(=S)[nH]1 -9.25%, O=C(CSc1nc2ccc(Cl)cc2[nH]1)Nc1ccc2c(c1)CCC2 3.87%, CC(C)Cc1c(O)nc(SCC(=O)Nc2ccc3c(c2)CCC3)[nH]c1=O 54.1%, Cn1cnnc1SCC(=O)Nc1ccc2c(c1)CCC2 42.8%, O=C(CSc1nc2ccccc2[nH]1)Nc1ccc2c(c1)CCC2 1.81%, O=C(CSc1nncs1)Nc1ccc2c(c1)OCCO2 23.5%, CCC(C)c1c(O)nc(SCC(=O)Nc2ccccc2)[nH]c1=O (stereo not given) 25.4%, Nc1cc(=O)[nH]c(SCC(=O)Nc2ccc3c(c2)CCC3)n1 53.8%, O=C(CSc1nccc(=O)[nH]1)Nc1ccc2c(c1)OCCO2 -0.7%, Cc1coc(C)c1C(=O)CC1(O)C(=O)Nc2cc(Cl)cc(Cl)c21 (stereo not given) -6.03%, Cc1ccc(S(=O)(=O)N(C)C)cc1NC(=O)COc1ccc(-c2nnco2)cc1 -1.3%, CC(NS(=O)(=O)c1ccc([N+](=O)[O-])cc1)C(=O)NN (stereo not given) 5.26%, O=C1NC(=S)N/C1=C/c1cccn1-c1ccc([N+](=O)[O-])cc1 -21%, COc1ccc(OC)c(/C=C/C(=O)OCC(=O)Nc2ccc(Cl)c(S(=O)(=O)N(C)C)c2)c1 5.28%, Cc1cc(C)n(C(=O)c2ccc(C)o2)n1 6.21%, Cc1ccc(S(=O)(=O)c2ccc(NN)cc2)cc1 20.8%, Cc1ccc(C2N(c3nccs3)C(=O)C3CCCN32)cc1 (stereo not given) -15.4%, Fc1ccc(COc2ccccc2C(=S)N2CCCC2)cc1 10.6%, CN(C)S(=O)(=O)c1ccc(C(=O)NCc2ccccn2)cc1 -3.48%, Cc1ccc(S(=O)(=O)NC(=O)Nc2cc(C)ccc2F)cc1 -4.66%, CC(=O)NS(=O)(=O)c1ccc(N=c2ssc3c2-c2cc(C)ccc2NC3(C)C)cc1 55%, CC(=O)NS(=O)(=O)c1ccc(NS(=O)(=O)c2ccc(F)cc2)cc1 -13%, Cc1cc2c(cc1C)-c1c(ssc1=Nc1ccc(S(N)(=O)=O)cc1)C(C)(C)N2 -1.4%, Cc1nn(-c2ccc(Cl)c(Cl)c2Cl)c(=O)c2ccccc12 -4.32%, N#CC(C#N)=Cc1ccc(OC(=O)c2ccccn2)cc1 15.9%, COc1cc2c(cc1OC)C1(Nc3c-2c(-c2ccccc2)nn3-c2ccccc2)C(=O)Nc2ccccc21 (stereo not given) 0.95%, O=C(COC(=O)c1cnccn1)Nc1ccc2c(c1)OCO2 13.5%, CCOc1ccc(CCNC(=O)CN(C)S(=O)(=O)c2ccc3c(c2)CCC(=O)N3)cc1OCC -8.18%, COC(=O)CN(Cc1ccccc1)S(=O)(=O)c1ccc(OC)c(OC)c1 -2.5%, O=S(=O)(c1cccs1)N1CCN(c2ncccn2)CC1 -7.79%, COc1ccc(C(=O)Nc2ccccc2N2CCOCC2)cc1[N+](=O)[O-] 7.12%, CCOC(=O)c1c(-c2cccs2)csc1NC(=O)CC(C)C 7.23%, CCOC(=O)c1c(-c2cccs2)csc1NC(C)=O -14.7%, Cc1ccc(OCCCN2C(=O)C(=O)c3cccc(C)c32)cc1 13.8%, OC1NC(=S)N(c2ccccc2)C1O (stereo not given) 8.92%, COc1ccc(C2NC(=S)N3C(c4ccc(OC)cc4)NC(=S)N23)cc1 (stereo not given) 34.8%, COc1cccc(CC(NC(C)=O)C(=O)NC2CCN(c3nnnn3-c3ccccc3)CC2)c1 (stereo not given) 5.55%, CN(CCC#N)CC(=O)Nc1ccc(NC(=O)CN(C)CCC#N)cc1 -4.87%, NC(=O)c1ccc(-c2ccccc2F)cc1 6.07%, O=S1(=O)N=C(Nc2ccc(O)c(CN3CCCCC3)c2)c2ccccc21 18.9%, Cc1nnc(SCC(=O)Nc2sc3c(c2C(N)=O)CCCC3)[nH]c1=O 49.5%, CCOC(=O)c1c(NC(=O)CSc2nnc(C)s2)sc2c1CCCCC2 -4.03%, COC(=O)c1c(NC(=O)CSc2nnc(C)c(=O)[nH]2)sc(C)c1C 21.5%, CCOC(=O)c1c(NC(=O)CSc2nnc(C)c(=O)[nH]2)sc(C)c1C 11.9%
